The whole screen tested about 370,000 compounds, of which about 6,800 (1.8%) were called active. Shown is part of a subset that was picked to be rich in actives. A number with no mark means an inactive call.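 The calls were made as follows: active = activation above a cutoff set at the mean of all screened compounds plus 3 SD (cut at about 10% in these data); inactive = the rest.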
Each compound was assayed on Nuclear hormone receptor DAF-12 (Heterodera glycines), GAL4 fusion (assay: H. glycines DAF-12 receptor agonists, primary screen, cell-based, luminescence, HEK293, GAL4 fusion, UAS-luciferase (AID 687014;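 also: 0% = DMSO wells and 100% = sodium butyrate wells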)). Conditions: HEK293 GAL4-hgDAF12 UAS-luciferase reporter, agonist luminescence; at 6.8 µM; active compounds read high; normalized to butyrate control.

Structure (SMILES) | activation
CN1C(=O)C2CC(O)C(SC3CC4C(=O)N(C)C(=O)C4CC3O)CC2C1=O (centres undefined) | -0.94%
CC(NC(=O)C(=O)N/N=C/c1ccc(Cl)cc1)c1ccccc1 (centres undefined) | -4.35%
O=C(O)c1c(NC(=O)N2CCCC2)sc2c1CCCC2 | 0.58%
O=C(NCC1CC1)c1onc(CSc2ccccc2)c1C(=O)NCC1CC1 | 1.09%
O=C(c1ccco1)N1CCN=C1SCc1cccc(Cl)c1 | -5.1%
Oc1ccc(/C=C/c2c(F)cccc2F)c2cccnc12 | -6.27%
N#CC1(Nc2ccc3c4c(cccc24)CC3)CCCCC1 | -2.54%
COc1ccc(/C=C2\N=C3CCCN3C2=O)cc1 | 13% (active)
COc1cccc(-c2nnc(N(C)C(=O)c3ccno3)s2)c1 | 3.08%
CCOC(=O)/C=C/c1ccccc1O | 2.77%
COc1cc(OC)cc(-c2cc3ccc(F)cc3cn2)c1 | 8.86%
C=CS(=O)(=O)N(Cc1nnn(Cc2ccccc2)c1Br)[C@H](C(=O)OC)C(C)C | -3.42%
CCOC(=O)C1CSCCS(=O)(=O)N1Cc1ccc(Cl)cc1 (centres undefined) | -2.53%
CN(CC(=O)Nc1ccc(Cl)cc1)CC(=O)Nc1cccc2ccccc12 | 0.52%
COc1ccc(C(=O)CSc2nnnn2C)c(OC)c1 | 1.57%
Cc1cc(O)c(NC(=O)c2ccc(C)c([N+](=O)[O-])c2)cc1C | 14.1% (active)
O=C(Nc1ccccc1C(=O)N1CCOCC1)c1ccc(Cl)cc1 | -2.57%
O=C(Nc1nc2ccc(Cl)cc2s1)c1cc(-c2ccc(Cl)cc2)nc2ccccc12 | -1.16%
COCc1cc(N2CCN(C(=O)OC(C)(C)C)C[C@@H]2C)ccc1N1CCN(Cc2ccccc2)[C@H](C)C1 | 4.83%
Fc1cc(F)c2nc(N3CCOCC3)sc2c1 | 11.6% (active)
CC(CCN1CCC(C(O)(c2ccccc2)c2ccccc2)CC1)Oc1ccc(Cl)cc1 (centres undefined) | -0.38%

Structure (SMILES) | activation
CSCCC(NC(=O)c1ccco1)C(=O)Nc1cc(C)ccn1 (centres undefined) | 11.9% (active)
O=C(Nc1cccc(Cl)c1N1CCOCC1)c1ccc2c(c1)OCCO2 | -1.47%
N#Cc1c(NCCO)ccc([N+](=O)[O-])c1NCCO | -1.17%
COc1cc(OC)c(-n2cc(-c3ccc(Cl)cc3)[nH]c2=O)cc1Cl | -2.27%
COC(=O)c1c(C(=O)OC)c(-c2cccc(C)c2)n2c1CS(=O)C2 (centres undefined) | 2.79%
CCCCn1nnnc1C(c1cc2ccccc2o1)N(C)Cc1ccc(Cl)c(Cl)c1 (centres undefined) | 4.88%
CCOc1ccc(-n2c(SCC(=O)Nc3cc(C)c(NC(=O)c4ccccc4)cc3OC)nnc2-c2cccs2)cc1 | 7.81%
Cc1ccc(-n2cc3ccc([N+](=O)[O-])cc3n2)cc1 | 17.1% (active)
COc1ccccc1Oc1ccc(N/C=C2/CCCC2=O)cc1 | 2.59%
COc1ccnc(C(=O)N2CCC(Oc3cccnc3)CC2)c1 | -2.68%
CCCNC(=O)c1c(Cl)cnn1-c1ccc(C)cc1 | 14.5% (active)
Cc1ccc(C(=O)NC(=S)Nc2ccccc2C)cc1 | 12.1% (active)
Clc1ccc(Cc2nnc(-c3cccs3)o2)cc1 | 12.7% (active)
O=C(CNC(=O)c1ccccc1F)OCC(=O)c1c[nH]c2ccccc12 | 1.04%
CCSc1ccccc1C(=O)NCc1ccc(OC)cc1 | -1.12%
CC(C)CNc1cccc2c1S(=O)(=O)N[C@H](C)CO2 | -0.06%
C[C@]12CCC(=O)C=C1C=CC1C2CC[C@@]2(C)C1CC[C@@]21CCC(=O)O1 (some centres undefined) | -2.47%
Cc1ccc(CN2CCN(Cc3ccccc3-c3ccco3)CC2CCO)o1 (centres undefined) | -2.88%
COC(=O)C[C@@H]1CC[C@@H]2[C@H](COc3ccc(NC(=O)c4cccc(F)c4)cc3C(=O)N2C)O1 | 7.18%
COc1ccc(-c2cc(-c3nnc(SCC(=O)Nc4cccc5ccccc45)n3N)[nH]n2)cc1 | -0.33%
C=CCc1c(C)nc2cc(-c3ccccc3)[nH]n2c1=O | 11.2% (active)

Structure (SMILES) | activation
O=C1CC(c2ccc3c(c2)OCO3)N=C2N(CC3CC3)C/C(=C/c3ccccc3)N12 (centres undefined) | -2.7%
C=C(C)C#CC(Cc1ccccc1)N(CC1CC1)/C(N)=N/C(=O)OCc1ccccc1 (centres undefined) | 1.8%
Cc1ccc(OCCCC(=O)Nc2ccc3c(c2)OCCO3)cc1 | -2.83%
COc1cccc(CNC(=O)Cn2c(=O)oc3cc(S(=O)(=O)N4CCCCC4)ccc32)c1 | -2.85%
Cc1ccc(-c2nc(C3CCCN(S(=O)(=O)c4ccc(Br)s4)C3)no2)cc1 (centres undefined) | 1.98%
COc1ccc(CCC(=O)OCC(=O)Nc2ccc(C)c(S(=O)(=O)N(C)C)c2)cc1 | -1.79%
CN1CCCc2nc(-c3ccccc3)ccc21 | 7.25%
Cc1cccc(N(CC(=O)Nc2ccc(-c3nc4ccc(C)cc4s3)cc2)S(C)(=O)=O)c1 | 15% (active)
S=C1NC(c2ccccc2)=NCN1c1ccc(Br)cc1 | 4.34%
O=C(CN1C(=O)C2C3C=CC(C3)C2C1=O)Nc1nc(-c2ccccn2)cs1 (centres undefined) | 0.17%
COc1ccc(N2CCN(CCNS(=O)(=O)c3ccc(C(C)(C)C)cc3)CC2)cc1 | 0.34%
CNC(=O)c1sc(Nc2ccc(OCc3ccccc3)cc2)nc1C | -1.9%
CCOC(=O)C1=C(C)NC2=C(C(=O)CC(C)(C)C2)C1c1ccc2c(c1)OCO2 (centres undefined) | -2.39%
COc1cccc(CNC(=O)CNS(=O)(=O)c2ccc3nc(C)sc3c2)c1OC | -1.09%
Fc1cnc(N2CCOCC2)nc1NCc1ccccc1 | -0.76%
CC(C)CC1NC(=O)c2cc(Cl)ccc2-n2c1nc1ccccc1c2=O (centres undefined) | -4.04%
CN(CCc1ccccc1)C(=O)Cn1nc(-c2ccccc2)ccc1=O | 1.22%
CCOC(=O)C1CCN(C(=O)C(C)(C)NC(=O)Nc2ccccc2Cl)CC1 | 0.66%
CCOc1ccc(-n2c(SCC(=O)Nc3cc(C)c(NC(=O)c4ccccc4)cc3OC)nnc2-c2cccc(Cl)c2)cc1 | -2.83%
COP(=O)(O)CNC(=O)OCc1ccccc1 | 2%
Cc1cccc(CN2CCC(n3nccc3NC(=O)c3ccccc3C)CC2)n1 | -0.95%

Structure (SMILES) | activation
O=C(N1CCOCC1)N1CC[C@H]2[C@H](CCCN2Cc2ccc(F)cc2)C1 | -0.84%
Cn1nc(-c2ccccc2)c(CSc2cccc(Cl)c2)c1Cl | -1.11%
O=C(CNC(=O)c1ccc2ccccc2c1)Nc1ncccc1O | 4.2%
COc1ccc(C(=O)N/N=C(\C)CC(=O)Nc2ccc(Cl)cn2)cc1 | 0.32%
Cc1cc(Cl)ccc1-c1nc(NCCN(C)C)nc2ccsc12 | 1.09%
CCOC(=O)c1c(S(=O)(=O)Nc2cccc(Cl)c2)c(C)n(C)c1C | -4.39%
O=C1NC[C@@H](Cc2ccc(O)cc2)N(CCc2cccc(F)c2)C1=O | 18.6% (active)
COC(=O)[C@]12C[C@H](CC(=O)N3CCOCC3)C(=O)N(Cc3ccc(Cl)cc3Cl)C1=C[C@H](COCc1ccccc1)O[C@@H]2C | -2.38%
CN(C)c1ccc(C=C2C(=O)OC3(CCCC3)OC2=O)cc1 | 11.1% (active)
O=C(NCCc1ccc(F)cc1)c1ccc2nccnc2c1 | 15.2% (active)
O=C(CN1CCN(c2ccc(O)cc2)CC1)Nc1ccc(-c2ccccc2)cc1 | 0.81%
CCC(C)[C@@H](C(=O)OC)N(CCc1cn(Cc2ccccc2)nn1)S(=O)(=O)c1ccccc1Br (some centres undefined) | -4.53%
CN(C)CC(=O)N[C@@H]1C[C@@H]2O[C@H](CO)CC[C@@H]2O[C@@H]1CCc1ccc(C#Cc2ccccc2)cc1 | -6.4%
FC(F)(F)c1cccc(Cn2ccc3ccc(-c4ccc5ccn(Cc6ccccc6)c5c4)cc32)c1 | -0.72%
COc1cccc(CSc2nnc(-c3cccnc3)n2Cc2ccccc2)c1 | 1.72%
COc1ccc(CCc2nc(-c3cccs3)no2)cc1 | 11.6% (active)
COc1ccc(/C=N/Nc2ccccc2C(=O)O)cc1 | 12.8% (active)
C/C(=N\NC(=O)c1ccoc1C)c1ccccc1O | 11.5% (active)
CCCCOCCCNC(=O)C[C@H]1C[C@@]2(C(=O)OC)C(=C[C@H](COCc3ccccc3)O[C@@H]2C)N(Cc2cccc3ccccc23)C1=O | 5.41%
COC(=O)c1ccc(N2CCOCC2)c(NC(=O)c2ccc3c(c2)OCCO3)c1 | 0.79%
COc1ccc(C2Nc3ccccc3C(=O)N2c2ccc(Cl)cc2)cc1Cn1cc([N+](=O)[O-])cn1 (centres undefined) | 15.2% (active)
